Source: PubChem BioAssay (National Center for Advancing Translational Sciences (NCATS))
Only some compounds are listed: those with a hit (about 21% of all), similar ones and a draw of the others.
Shiga toxin inh – A qHTS for Small Molecule Inhibitors of Shiga Toxin | Vero cells, Shiga toxin protein synthesis inhibition reporter | inhibition, % at 38.7 µM | hit rate 9.2% among 290,000 | AID 2315, 2010; in the data active means inhibition mostly above about 28%, no sharp cut-off; inactive means mostly below about 43%; further: 0% is about no effect
HCV inhibitor – qHTS Assay for Inhibitors of Hepatitis C Virus (HCV); hit rate 3.4% among 340,000; AID 651820, 2012; Huh7.5.1 HCVcc-Cre infection, luciferase reporter, 44 h; Potency, µM (highest dose often 41.8 µM), without a hit: top-dose activity change, negative = inhibition, actives largely listed as inhibitors; further: potency means the concentration at half of the fitted maximal effect; on the % scale 0 is the no-effect control and ±100 the full control effect
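Reporter virus HCVcc-Cre (~0.5 moi) infects cells exposed to compound; seeding density 1,000 cells/well with 4 h settling beforehand. Luminescence, 15 sec read, taken 44 h post-infection following a 15 min RT substrate incubation.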
CHX counter – Cycloheximide Counterscreen for Small Molecule Inhibitors of Shiga Toxin | max response, % | cell reporter, cycloheximide protein synthesis inhibition counterscreen | hit rate 12% among 300,000; in the data active means max response mostly above about 13%, no sharp cut-off; inactive means mostly below about 14%; further: read at 38.3 µM for the half of the compounds with a filed dose; 0% is about no effect
Pf growth 48h – Primary qHTS for delayed death inhibitors of the malarial parasite plastid, 48 hour incubation; P. falciparum luciferase growth in erythrocytes, 48 h; Potency, µM (doses to about 28.7 µM), without a hit: at the highest dose activity change, negative = inhibition, most hits filed as inhibitors; hit rate 5.9% among 310,000; AID 504832, 2011; further: potency means the concentration at half of the fitted maximal effect; on the % scale 0 is the no-effect control and ±100 the full control effect
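Parasite viability was followed by luminescence of a genomically integrated firefly luciferase. Cultures held 0.1% parasitemia at 2% hematocrit (final), incubated under 5% CO2 at 37 C.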
Pf growth 96h – Primary qHTS for delayed death inhibitors of the malarial parasite plastid, 96 hour incubation; P. falciparum luciferase reporter growth, 96 h; Potency, µM (series often up to 28.7 µM), inactives show at the top dose activity change, negative = inhibition, hits mostly inhibitors; hit rate 6.9% among 320,000; AID 504834, 2011; further: potency means the concentration at half of the fitted maximal effect; on the % scale 0 is the no-effect control and ±100 the full control effect
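Delayed-death screen, second-generation endpoint: infected erythrocytes, 2% hematocrit, 0.05% parasitemia final; 96 hours at 37 C, 5% CO2; luciferase detection reagent; luminescence decrease equals reduced growth.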
HCMV inh – qHTS Assay for inhibitors of the human cytomegalovirus (HCMV) | HFF cells, HCMV-luciferase reporter, 72 h; stronger effect = lower value | activity change, negative = inhibition, % at 57.5 µM | hit rate 4.5% among 410,000 | AID 1259415, 2018; in the data active means activity change below about -60%; inconclusive means no clear call, values can overlap the other calls; inactive means above about -39%; further: on the % scale 0 is the no-effect control and ±100 the full control effect
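Cell-based, HFFs, 1000 cells/well, 16 h 37C; cpds in DMSO + HCMV-luc, MOI 1 PFU/cell; 72 h 37C; OneGlo luminescence after 5 min RT; norm. to buffer vs Salinomycin 10uM.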
* marks the source's active call; other numbers are inactive results; i = inactive; ? = inconclusive; / = no result given; [ ] = dose if it differs, or a comment. Unless noted, the call rests on the fitted dose curve; in most records, active means well fitted inhibition curve with a large enough effect; inconclusive means small, poorly fitted or top-dose-only effect, or another doubt; inactive means no such curve, though single readings can be large or run the other way.

SMILES | Shiga toxin inh | HCV inhibitor | CHX counter | Pf growth 48h | Pf growth 96h | HCMV inh
c1ccc(N2CCN(c3nc(NCc4ccco4)c4ccccc4n3)CC2)cc1 | 26.5 | 1µM* | 9.6 | 2.33µM* | 2.33µM* | -6.1
Cc1ccc(S(=O)(=O)N2CCN(C(=O)CSc3nnc(-c4ccco4)o3)CC2)cc1 | -8.7 | -26.1% | -1.5 | / | 10.4µM* | -29.3
O=C(Nc1ccc(S(=O)(=O)N2CCc3ccccc32)cc1)c1ccc2c(c1)OCO2 | 36.4* | ? | 31.0* | 4.3% | ? | -84.8*
CC[C@H](C)[C@H](NC(=O)[C@H](CO)NC(=O)[C@H](C)NC(=O)[C@H](C)NC(=O)[C@H](CCC(N)=O)NC(=O)[C@H](CCCCN)NC(=O)[C@H](CCCN=C(N)N)NC(=O)[C@@H](N)CS)C(=O)N[C@@H](CCCCN)C(=O)N[C@H](C(=O)N[C@@H](C)C(=O)N[C@H](C(=O)N[C@@H](CO)C(=O)O)C(C)C)C(C)C | 12.8 | / | -5.5 | / | / | /
Cc1cccc(Nc2ncnc(N)c2[N+](=O)[O-])n1 | -10.0 | 10.6% | -1.1 | 14.1% | ? | -78.6*
O=C(/C=C/c1cccs1)c1ccco1 | / | 10.7% | / | / | / | 14.5
Nn1c(COc2cccc(Cl)c2)nc2ccccc2c1=O | 74.7* | -0.8% | 38.2* | 0.9% | ? | 49.8
CC1CSc2n(-c3cccc(C(F)(F)F)c3)cc(-c3ccccc3)[n+]21 (configuration not stated) | -3.2 | ? | -1.5 | 1.85µM* | ? | -6.6
CN(C)CCNc1cccc2sc3ccc(O)cc3c(=O)c12 | / | / | / | / | / | -3.6
CNC(=O)CSc1cn(CC(=O)N(C(C)C)C(C)C)c2ccccc12 | 23.4 | 11.2% | -2.2 | 1.0% | 10.4µM* | -1.4
Oc1ccc(CCNc2ncnc3ccc(Cl)cc23)cc1 | 5.6 | 3.16µM* | 0.4 | 0.5% | 16.7% | -98.0*
Cc1nc2ccccc2n1S(=O)(=O)c1cc(C(=O)O)ccc1Cl | -7.4 | 16.3% | -1.6 | 35.2% | 0.2% | 3.6
CC(C)c1cccc(O)c(=O)c1 | -6.5 | -5.8% | -1.0 | 2.94µM* | 3.29µM* | 0.0
COc1ccccc1CNc1ncnc2c1nnn2C | / | / | / | / | / | -34.0
CCCC(=O)Nc1ccc(C(=O)NNC(=O)c2cccc([N+](=O)[O-])c2)cc1 | -5.1 | -3.1% | -1.7 | 95.6% | 14.1% | 37.7
Cc1cccc(OCc2nc3ccccc3c(=O)n2N)c1 | 72.1 | -13.0% | 47.1* | 48.5% | / | -0.2
CCCCC[C@]12Cc3ccccc3C(O1)c1c(cc(C)oc1=O)O2 | i | / | 0.5 | 22.7%[5.75 µM] | 0.675µM* | /
Cc1ccccc1Nc1nnc(SCC(=O)c2c(N)n(C)c(=O)n(C)c2=O)s1 | -0.8 | -9.4% | 5.4 | 5.22µM* | ? | 2.1
O=C(NCc1ccc(F)cc1)c1ccc2oc(=O)n(Cc3ccccc3)c2c1 | / | / | / | / | / | -10.3
COc1cc2oc(=O)cc(-c3ccc(-c4ccc(OC(F)(F)F)cc4)cc3)c2c(OC)c1OC | 69.9* | 11.6% | 23.6 | / | / | -14.8
CC1=NC(=O)C(N=Nc2ccccc2)N1c1ccccc1 (configuration not stated) | 51.9* | 5.9% | 28.6* | 279.8% | 33.7% | 106.7
Cc1cc2n(n1)C(c1ccccc1)CC(c1ccc(Br)cc1)=N2 (configuration not stated) | 28.5* | -24.9% | 36.6* | ? | -9.1% | /
CN(CCOc1cccc2ccccc12)Cc1ccccc1 | -4.3 | 0.8% | -1.0 | -10.6% | 4.15µM* | 10.4
CSc1ncccc1C(=O)N1CCN(S(=O)(=O)c2ccccc2)CC1 | -14.7 | 20.1% | 1.1 | 1.5% | 27.6% | ?
COc1ccc([C@]23Cc4c(ccc5ccccc45)C(O2)C2=C(CCCC2=O)O3)cc1 | i | / | 6.4 | 17.8%[5.75 µM] | ? | /
SMILES | Shiga toxin inh | HCV inhibitor | CHX counter | Pf growth 48h | Pf growth 96h | HCMV inh
CCCN(CCC)CCNC(=O)C1CC(=O)N(c2ccc(OC)cc2)C1c1ccc(OC)cc1 (configuration not stated) | -14.2 | ? | -2.6 | ? | 1.65µM* | 31.3
O=C(c1n[nH]c2ccccc12)N1CCN(c2ccc(F)cc2)CC1 | 33.2 | 12.7% | 10.6 | ? | ? | -3.6
CCOC(=O)c1cc(-c2cccc(O)c2)oc1C | / | / | / | / | / | 221.0
COc1ccc([C@]23Cc4c(ccc5ccccc45)C(O2)C2=C(CC4(CCCCC4)OC2=O)O3)cc1 | i | / | -1.0 | 10.3%[5.75 µM] | ? | /
CCC(=O)NC(=S)NNC(=O)c1ccc(OC)cc1 | 20.2 | ? | -2.5 | ? | 32.0% | -24.6
CSCCC(NC(=O)COc1ccccc1)C(=O)N1CC(C)CC(C)C1 (configuration not stated) | / | 7.8% | / | ? | -20.8% | -5.3
Cc1cccnc1Nc1ncnc(N)c1[N+](=O)[O-] | -12.7 | 17.4% | 3.1 | 8.1% | ? | -20.0
O=C(Nc1ccccc1N1CCOCC1)C1=NN(c2ccccc2)C(=O)CC1 | / | 19.8% | / | ? | ? | -6.3
CCN(CC)CCCN1C=C2C(=O)C(C)(OC(=O)CCC(=O)OC)C(=O)C=C2C=C1C1CC1 (configuration not stated) | / | 10.8% | / | / | / | 13.4
CCOC(=O)c1nnc2cc(-c3ccccc3)nn2c1C | 11.3 | -7.2% | 28.4* | / | 14.7µM* | -23.4
COc1ccc(Cl)cc1NC(=O)Cn1cnc2c1c(=O)n(C)c(=O)n2C | / | / | / | / | / | 15.4
Cc1ccc(-n2nnnc2SCC(=O)Nc2ccc(N3CCN(C)CC3)cc2)c(C)c1 | -11.0 | -16.1% | -0.9 | ? | -3.0% | -98.8*
COc1ccc(NC2(c3ccccc3)OC(=O)c3ccccc32)cc1 (configuration not stated) | 12.4 | -8.6% | -1.5 | 15.9% | 50.6% | -3.0
Cc1ccc(-c2nnc(Nc3ccccc3)c3ccccc23)cc1S(=O)(=O)NCc1nc2ccccc2[nH]1 | / | / | / | / | / | -32.3
Cc1nn(-c2ccccc2)c(C)c1/C=N/NC(=O)c1ccccc1NS(=O)(=O)c1cccs1 | 9.6 | 2.9% | 5.4 | -28.3% | ? | -5.2
COc1cccc(C(=O)Nc2cnn(C(C)C)c2)c1 | 93.5* | 6.9% | 32.0* | 291.3% | -18.4% | 26.4
NCCCCCC(=O)N/N=C/c1coc2ccccc2c1=O | 0.1 | 4.0% | -1.8 | 8.6% | 0.0% | 31.6
NS(=O)(=O)c1ccc(CCNC(=O)c2cc(-c3ccccc3)nc3ccccc23)cc1 | -9.0 | -3.1% | -0.5 | 6.9% | -22.6% | -14.0
O=C(CCNC(=O)C1CCN(S(=O)(=O)c2ccc(F)cc2)CC1)NCc1cccc(Cl)c1 | 10.1 | 0.5% | -3.5 | 14.1% | ? | 5.4
Cc1ccc(S(=O)(=O)N2CCCCC2)cc1NC(=O)c1c(-c2ccccc2)noc1C | / | 10.5% | / | ? | ? | 16.2
O=C1CSc2ccc(S(=O)(=O)N3CCN(c4ccccc4F)CC3)cc2N1 | -6.0 | ? | 7.5 | ? | 13.1µM* | -76.1*
C=C(Cl)COc1ccc2c(CCCC)cc(=O)oc2c1 | 64.5 | ? | 25.5* | -23.0% | / | -9.6
